Compounds with a hit are over-represented: about 2.1% of the library has one in this group of screens.
Gli-Sufu antag = Gli-Sufu pathway antagonism; AID 588413; Sufu-KO-LIGHT fibroblasts, Gli luciferase reporter luminescence; inhibition, % at 5 µM; hit rate 0.74% among 340,000;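 active means inhibition above about 55%, limit read from the data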;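 further: 0% = DMSO-treated cells and 100% = wells with medium but no cells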
GalR3 antag = human GalR3 antagonism. HEK293 GalR3-CNG cAMP membrane potential fluorescence; galR3 body fused to GalR1 C-terminus. inhibition, % at 3 µM. hit rate 0.44% among 360,000;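 active means inhibition above the screen-wide average plus 3 SD, cut at about 13% in these data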;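 further: forskolin and galanin both at EC90 stimulate the cells; cAMP rise reported by CNG channel membrane potential dye signal; 0% = forskolin plus galanin with DMSO and 100% = forskolin alone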
Target sequence (O60755 1-299 limits assumed): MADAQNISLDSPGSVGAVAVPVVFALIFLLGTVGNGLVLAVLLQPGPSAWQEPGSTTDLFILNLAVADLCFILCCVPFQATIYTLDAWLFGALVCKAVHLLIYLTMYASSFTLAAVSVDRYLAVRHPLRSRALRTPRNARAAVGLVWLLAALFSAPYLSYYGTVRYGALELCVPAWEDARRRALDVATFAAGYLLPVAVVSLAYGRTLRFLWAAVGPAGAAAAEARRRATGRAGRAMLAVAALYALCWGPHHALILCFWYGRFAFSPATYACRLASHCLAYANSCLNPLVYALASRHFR
COUP-TFII inh = inhibitors of human COUP-TFII (NR2F2); P24468; HEK293T NGFI-A luciferase reporter, luminescence; inhibition, % at 8.6 µM; hit rate 0.7% among 370,000; AID 686940;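 active means inhibition above a per-plate cutoff, mean inhibition of test wells between control levels plus 3 SD, cut at about 38% in these data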;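 further: cells cotransfected with COUP-TFII expression vector driving the NGFI-A reporter; 0% = median of COUP-TF2 test wells and 100% = reporter-only cells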
Target sequence (P24468 whole entry, looked up): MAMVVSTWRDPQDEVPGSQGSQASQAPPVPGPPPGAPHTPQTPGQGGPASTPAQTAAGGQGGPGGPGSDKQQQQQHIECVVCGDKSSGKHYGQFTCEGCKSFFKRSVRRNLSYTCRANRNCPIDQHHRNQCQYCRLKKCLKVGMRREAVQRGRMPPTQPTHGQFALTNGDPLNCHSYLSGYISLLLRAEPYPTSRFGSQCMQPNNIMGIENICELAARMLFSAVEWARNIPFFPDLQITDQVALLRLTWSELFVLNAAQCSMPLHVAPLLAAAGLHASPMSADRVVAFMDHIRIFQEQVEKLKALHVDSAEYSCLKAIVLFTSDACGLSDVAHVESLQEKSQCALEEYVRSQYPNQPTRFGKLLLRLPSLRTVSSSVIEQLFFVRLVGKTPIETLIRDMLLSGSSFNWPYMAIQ
aDG glyco act = alpha-DG glycosylation activation; activation, % at 10 µM; AID 624168; hit rate 0.22% among 360,000; Pro5-aDG cells, alpha-DG glycosylation AlphaScreen (IIH6); 0% Pro5, 100% B10-LARGE cell signal;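 active means activation of at least 8% versus controls, or a plate z-score of at least 8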;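 further: Pro5 are CHO cells carrying HIG-tagged alpha-DG that lacks glycosylation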
HIV Env fusion = blocks HIV Env-driven cell-cell fusion | HeLa-JRFL Env/CEM21 cell fusion, luciferase | inhibition, % at 12.3 µM | hit rate 1.1% among 360,000 | AID 651610;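 active means mean replicate inhibition score of at least 50 and every replicate individually at or above 50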;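 further: 0% = plate neutral controls and 100% = maraviroc near 300 nM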
Gal4-VP16 ctr = VP16 inhibition counter-screen for COUP-TFII. shares compounds with COUP-TFII inh. HEK293 Gal4-VP16 luciferase reporter, luminescence. inhibition, % at 8.5 µM. hit rate 25% among 2,500. AID 687007; in the data active means inhibition above about 13%
NR2F2 inh conf = COUP-TFII (NR2F2) inhibition, confirmation assay | hit rate 45% among 2,500 | inhibition, % at 8.5 µM | shares compounds with COUP-TFII inh | HEK293 NGFI-A luciferase reporter, luminescence;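 active means mean inhibition over three repeats above a set limit taken from the earlier primary screen, cut at about 38% in these data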;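 further: 100% = cells given the luciferase reporter alone without the COUP-TF2 vector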
* marks the source's active call; other numbers are inactive results; i = inactive; · = no result shown; [ ] = remark or other dose.

SMILES	Gli-Sufu antag	GalR3 antag	COUP-TFII inh	aDG glyco act	HIV Env fusion	Gal4-VP16 ctr	NR2F2 inh conf
COc1ccc(NC(=O)N(C)C[C@H]2Oc3ccc(NC(=O)Nc4cccc5ccccc45)cc3C(=O)N([C@H](C)CO)C[C@H]2C)cc1	·	·	·	·	6.1[16.7 µM]	·	·
CCCn1c(SCC(=O)Nc2nnc(C(C)C)s2)nc2c1c(=O)n(C)c(=O)n2C	2.9	-4.3	-10.8	0.5	41.3	·	·
CNC(=O)C[C@@H]1CC[C@H]2[C@@H](COc3ccc(NC(=O)c4cccc(OC)c4)cc3C(=O)N2C)O1	·	·	·	·	-6.1[16.7 µM]	·	·
NS(=O)(=O)c1ccc(CCNc2nn3c(-c4cccc(OC(F)(F)F)c4)cnc3s2)cc1	·	4.1	70.9*	0.6	20.4	13.7*	56.8*
C[C@@H]1CCCCO[C@@H](CN(C)Cc2ccc3c(c2)OCO3)[C@@H](C)CN([C@@H](C)CO)C(=O)c2cc(NC(=O)CCCN(C)C)ccc2O1	·	·	·	·	-16.0[16.7 µM]	·	·
CC(C)(C)c1ccc(-c2noc(CCC(=O)NC3CC3)n2)cc1	·	·	55.9*	·	·	-46.9	35.7
COCc1cc(N2CCN(C(=O)OC(C)(C)C)C[C@@H]2C)ccc1N1CCN(Cc2ccccc2)[C@@H](C)C1	·	-6.9	37.5*	·	-23.3	5.0	16.4
O=C(CN1CCN(Cc2ccc(Cl)cc2)C1=O)NCCCN1CCN(c2ccc(F)cc2)CC1	16.6	-7.3	56.3*	2.4	67.7*	1.1	12.8
OC1(c2cccs2)CN(c2ccc(Cl)cc2)C2=[N+]1CCCC2 (configuration not stated)	12.4	1.1	2.4	0.0	-22.7	·	·
COc1cc(C(=O)Nc2cccnc2)cc(OC)c1OC	4.8	-10.7	11.3	-0.1	-2.2	·	·
Cc1ccc(C(=O)N/N=C/c2ccc([N+](=O)[O-])s2)cc1	-28.8	-0.5	53.5*	12.7*	·	84.5*	92.6*
COCC(=O)Nc1ccc2c(c1)[C@@H]1C[C@@H](CC(=O)N3CCOCC3)O[C@@H](CO)[C@@H]1O2	·	·	·	·	-2.1[16.7 µM]	·	·
CCOc1cc(/C=C2\CN(CC)C/C(=C\c3ccc(O)c(OCC)c3)C2=O)ccc1O	-1.6	-6.5	79.1*	-0.2	66.6*	48.3*	72.0*
COc1ccc(CN(C)C[C@H]2Oc3c(NS(C)(=O)=O)cccc3C(=O)N([C@@H](C)CO)C[C@H]2C)cc1	·	·	·	·	3.3[16.7 µM]	·	·
C[C@@H]1CN([C@@H](C)CO)C(=O)c2cccc(NC(=O)C3CCOCC3)c2O[C@@H]1CN(C)Cc1ccccc1	·	·	·	·	40.8[16.7 µM]	·	·
CO[C@@H]1CN(C)C(=O)c2cc(NS(=O)(=O)c3c(C)noc3C)ccc2OC[C@H](C)NC[C@@H]1C	·	·	·	·	10.5[16.7 µM]	·	·
O=C1C=CN(Cc2ccccc2)C(c2ccccc2)C1 (configuration not stated)	-5.1	3.4	1.5	0.0	21.3	·	·
COc1ccc2nc(NC(=O)C3CCN(S(=O)(=O)c4cccc5nsnc45)CC3)sc2c1	19.1	-3.6	77.6*	0.9	80.5*	4.8	50.8*
COc1cc(/C=C2\CCC/C(=C\c3ccc(O)c(OC)c3)C2=O)ccc1O	51.8	-7.5	11.6	0.2	-9.8	·	·
CCc1nc2ccc(C(=O)Nc3ccc4c(c3)OCC(=O)N4)cn2c1N(CC)Cc1cccc(Br)c1	·	6.2	4.2	0.2	33.1	·	·
Cc1ccc(C(=O)N/N=C\c2ccc([N+](=O)[O-])s2)cn1	32.6	-1.0	39.8*	6.3	2.3	30.8*	20.2
CC1(C)CC(=O)C=C(N2CCNCC2)C1	-1.3	0.0	8.7	0.0	1.2	·	·
Cc1ccc(CN2C(=O)C(F)(F)Oc3ccccc32)cc1	·	-2.4	-3.8	0.0	-1.8	·	·
O=C/C=C/c1ccc(-c2ccccc2)cc1	·	·	·	·	-72.1[16.7 µM]	·	·
Cc1ccc(-n2c(C)c([N+](=O)[O-])c3ccc(O)c(CN(C)C)c32)cc1	-8.3	-3.7	42.8*	-0.3	62.5*	14.4*	21.0
SMILES	Gli-Sufu antag	GalR3 antag	COUP-TFII inh	aDG glyco act	HIV Env fusion	Gal4-VP16 ctr	NR2F2 inh conf
[2H]C(CCOS(N)(=O)=O)c1ccc(C(C)(C)C)cc1 (configuration not stated)	15.8	-3.3	43.4*	-0.4	2.4	21.9*	19.1
CN(C)c1ccc(/C=C/c2nc3ccccc3s2)cc1	21.7	-4.6	68.6*	0.4	-52.9	51.6*	81.8*
O=C(NC1CCCCN(Cc2ccc(Cl)cc2)C1=O)c1ccc(COc2ccccc2)cc1 (configuration not stated)	·	·	53.0*	·	·	-1.1	12.0
Cc1ccc[n+](CC(=O)/C=C2\N(C)c3ccccc3C2(C)C)c1	11.7	-5.7	41.5*	-0.2	·	3.9	27.9
COc1ccc(CCNC(=O)c2ccc(Cl)c(S(=O)(=O)N3CCCC3)c2)cc1	6.8	-3.4	40.8*	0.5	3.0	-3.8	19.7
Cc1cc(C(=O)COC(=O)c2ccco2)c(C)n1Cc1ccco1	-20.7	-7.8	58.4*	0.8	-24.3	-39.5	33.6
C[C@H](CO)N1C[C@H](C)[C@@H](CN(C)C)Oc2cc(C#CC3(O)CCCC3)ccc2S1(=O)=O	·	·	·	·	1.0[16.7 µM]	·	·
CCc1ccc(/C=C2\SC(=S)N(CCCC(=O)NCCCN3CCOCC3)C2=O)cc1	·	-6.8	83.7*	0.3	52.1	68.5*	59.1*
Cc1cc[n+](CC[n+]2ccc(C)cc2)cc1	-4.9	-7.5	8.8	0.0	-31.1	·	·
O=C(N[C@@H]1CC[C@H](CCNS(=O)(=O)Cc2ccccc2)O[C@H]1CO)c1ccccc1F	·	·	·	·	-5.8[16.7 µM]	·	·
Cc1cc(C)c(O)c(C(=O)CC2CC(=O)NC(=O)C2)c1	·	-1.1	75.1*	·	·	-15.7	51.3*
CN(C)c1ccc(C2Nc3ccccc3C(=O)N2CCCN2CCOCC2)cc1 (configuration not stated)	3.2	2.8	46.9*	0.1	11.8	-11.5	-15.2
CC1OC(CC(=O)O)CC2=C1C(=O)c1c(O)cccc1C2=O (configuration not stated)	91.4*	6.4	104.8*	-0.7	76.2*	98.2*	109.6*
O=C(Cc1ccncc1)NCC[C@H]1CC[C@H](NC(=O)C2CCCCC2)[C@H](CO)O1	·	·	·	·	-10.9[16.7 µM]	·	·
COC(=O)C[C@@H]1CC[C@H]2[C@H](COc3ccc(NC(=O)Cc4cccs4)cc3C(=O)N2C)O1	·	·	·	·	-9.3[16.7 µM]	·	·
Cc1nc(C)c(-c2ccc(SCC(=O)Nc3cccc(F)c3)nn2)s1	16.4	-3.0	46.8*	0.3	15.7	-25.3	1.4

Compound activity from PubChem.
